Source: PubChem (National Center for Advancing Translational Sciences (NCATS))
HTT aggregate: mutant huntingtin aggregation inhibition | PC12 HttQ103-GFP aggregates, Acumen cytometry, 40 h | Potency, µM (doses to about 46.1 µM), for inactives: top-dose activity change, negative = inhibition, usual class: inhibitors | 1.1% of 220,000 active | AID 1688; further: potency means the concentration at half of the fitted maximal effect; on the % scale 0 is the no-effect control and ±100 the full control effect; nearly all actives have a fitted effect of over 60% in size
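Aggregates are detected as GFP objects 1–25 µm with signal 6 STDEV over background in lysates of induced PC12 cells. These carry Huntingtin exon 1 with 103 glutamines fused to GFP under an ecdysone promoter; compounds titrated.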
CBFb-RUNX1 inh: CBF-beta/RUNX1 interaction disruption; AID 1477; Potency, µM (titrated, usually from 59.8 µM), without a hit: at the highest dose activity, negative = inhibition, usual class: inhibitors; 230,000 tested, under 10 active; Q01196+Q13951; AlphaScreen CBFb-His/RUNX1-biotin binding, biochemical; further: % of control where 0% means no effect
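His-tagged CBF-beta and biotinylated RUNX1 (30 nM each) were premixed 20 min at room temperature, exposed to compound for 15 min, then given nickel-chelate and streptavidin AlphaScreen beads (50 ng each). After 90 min, AlphaScreen signal was read.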
HTT cytoprotect: Huntington cell model cytoprotection by ATP luminescence; PC12 HTT-Q103 induced, cytoprotection, ATP luminescence, 40 h; 0.14% of 230,000 active; Potency, µM (titrated, usually from 56.4 µM), for inactives: cytoprotection (ATP increase), most hits filed as activators; AID 1471; further: potency means the concentration at half of the fitted maximal effect; % of control where 0% means no effect; nearly all actives have a fitted effect of over 45% in size
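Quantitative HTS on tebufenozide-induced (100 nM) PC12 cells expressing HTTQ103 exon 1–GFP; compounds tested as a concentration series; survival measured via cellular ATP.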
JMJD2E inh: JMJD2E (human) inhibition | Potency, µM (titrated, usually from 57.1 µM), for the others: at the top dose activity change, negative = inhibition, usual class: inhibitors | AID 2147 | 1.6% of 230,000 active | JMJD2E catalytic domain, FDH-coupled NADH fluorescence (FDH is formaldehyde dehydrogenase);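 further: potency means the concentration at half of the fitted maximal effect; 0% = wells with enzyme and -100% = buffer wells without enzyme; nearly all actives have a fitted effect of over 50% in size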
Target sequence (B2RXH2 1-337 limits assumed): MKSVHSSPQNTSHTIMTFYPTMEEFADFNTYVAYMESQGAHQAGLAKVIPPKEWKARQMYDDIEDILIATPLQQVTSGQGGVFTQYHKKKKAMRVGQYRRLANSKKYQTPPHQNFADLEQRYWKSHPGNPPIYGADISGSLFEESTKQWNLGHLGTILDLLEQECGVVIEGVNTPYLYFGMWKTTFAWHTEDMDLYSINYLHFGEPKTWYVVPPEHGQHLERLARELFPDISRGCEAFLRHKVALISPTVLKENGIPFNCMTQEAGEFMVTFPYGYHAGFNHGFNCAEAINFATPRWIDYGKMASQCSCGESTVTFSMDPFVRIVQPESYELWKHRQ
ALDH1A1 inh: ALDH1A1 (human) enzyme inhibition | 7.3% of 220,000 active | AID 1030 | Purified ALDH1A1, NADH fluorescence, propionaldehyde substrate | Potency, µM (series often up to 75.3 µM), without a hit: at the highest dose activity, negative = inhibition, most hits filed as inhibitors | P00352; active means well fitted inhibition curve with a large enough effect, not every such curve was filed as active; inconclusive means small, poorly fitted or top-dose-only effect, or another doubt; inactive means no such curve, though single readings can be large or run the other way;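 further: potency means the concentration at half of the fitted maximal effect; plate controls were no enzyme wells and a reference inhibitor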
HPGD inh: inhibitors of human 15-hydroxyprostaglandin dehydrogenase (HPGD); P15428; purified HPGD, NADH fluorescence kinetic, PGE2 substrate; Potency, µM, without a hit: at the highest dose activity change, negative = inhibition, most hits filed as inhibitors; 4.3% of 150,000 active; active means well fitted inhibition curve with a large enough effect, not every such curve was filed as active; inconclusive means small, poorly fitted or top-dose-only effect, or another doubt; inactive means no such curve, though single readings can be large or run the other way; further: potency means the concentration at half of the fitted maximal effect; on the % scale 0 is the no-effect control and ±100 the full control effect
Target sequence (P15428 whole entry, looked up): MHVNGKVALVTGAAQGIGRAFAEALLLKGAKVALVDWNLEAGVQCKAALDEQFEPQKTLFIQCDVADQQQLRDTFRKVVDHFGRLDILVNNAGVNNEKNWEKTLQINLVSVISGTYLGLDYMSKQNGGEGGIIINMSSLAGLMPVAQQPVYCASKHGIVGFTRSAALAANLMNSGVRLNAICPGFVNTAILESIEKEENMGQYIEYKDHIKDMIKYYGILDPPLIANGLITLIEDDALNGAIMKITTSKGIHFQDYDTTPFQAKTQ
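20 nM HPGD preincubated 15 min at room temperature with compound in 50 mM Tris-HCl pH 8, 0.01% Tween 20. Started with 1 mM NAD+ and 30 uM prostaglandin E2; NADH fluorescence (360/450 nm) read 5 times over 30-s intervals, last minus first.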
* marks the source's active call; other numbers are inactive results; u = inconclusive; x = not tested or not shown; [ ] = dose if it differs, or a comment. Sampled rows, rich in hits. Any-hit rate of the full collection: about 9.8%. Unless noted, the call rests on the fitted dose curve; in most records, active means well fitted curve in the direction sought with a large enough effect; inconclusive means small, poorly fitted or top-dose-only effect, or another doubt; inactive means no such curve, though single readings can be large; an effect the other way counts as inactive or inconclusive.

SMILES | HTT aggregate | CBFb-RUNX1 inh | HTT cytoprotect | JMJD2E inh | ALDH1A1 inh | HPGD inh
C/C(=N\NC(=O)COc1ccccc1-c1ccccc1)c1cccnc1 | -9% | -5% | 3%[10 µM] | -6% | 14µM* | x
O=C(c1cn[nH]c1)c1cc(F)ccc1O | u | 5% | -1% | -3% | u | -20%
CC1(C)Cc2c(C#N)c(OCC(=O)c3ccc(Cl)cc3)nc(-c3ccoc3)c2CO1 | 28% | 14% | -11% | u | 0.4µM* | x
C/C(CC(=O)NCc1ccco1)=N\NC(=O)Cc1ccc(-c2ccccc2)cc1 | 15% | -2% | 1%[10 µM] | -5% | -3% | -9%
C=CCn1c(COc2ccc(Cl)cc2)nnc1SCC(=O)c1c(N)n(C)c(=O)n(C)c1=O | 10% | 10% | x | 3% | 19% | x
CCOc1ccc(N(CC(=O)Nc2cccc(F)c2)S(=O)(=O)c2c(C)noc2C)cc1 | u | 5% | -29% | 4% | 8% | -3%
O=C(c1nn(Cc2ccccc2)c(=O)c2ccccc12)N1CCc2ccccc2C1 | -9% | 4% | -24% | -4% | 0.89µM* | -6%
O=C(O)/C=C/C(=O)NNC(=O)c1cccc(Br)c1 | -8% | -3% | -5%[1.9 µM] | -1% | 20µM* | -2%
COc1ccc2c(C)cc(SCC(=O)N3CCOCC3)nc2c1 | -7% | 7% | -24% | -21% | 22µM* | -22%
COc1ccc(Br)cc1C(=O)Nc1ccc(Cc2ccncc2)cc1 | u | -1% | -31% | -8% | 50% | -23%
CCOC(=O)C1(CC2CC2)CCN(S(=O)(=O)/C=C/c2ccccc2)CC1 | -7%[9.22 µM] | 27% | 5%[10 µM] | -6% | u | x
C/C(=N/NC(=O)CC1N=C(Cc2ccccc2)NNC1=O)c1cccnc1 (configuration not stated) | 2%[9.22 µM] | -4% | -2%[10 µM] | -19% | 4% | x
Cc1ccc(N(C(=O)c2csnn2)C(C(=O)NC(C)(C)C)c2ccncc2)cc1 (configuration not stated) | 12% | 3% | 4% | 7% | 0% | -2%
O=C(N/N=C/c1c(Cl)[nH]c2ccccc12)c1ccc2c(c1)OCCO2 | -26%[9.22 µM] | 9% | -47%[10 µM] | u | u | x
CC1(C)Cc2c(sc3[nH]c(=S)[nH]c(=O)c23)CO1 | -16%[9.22 µM] | 16% | 8%[10 µM] | 15% | 7.9µM* | x
COc1ccc(C(C[N+](=O)[O-])c2c(-c3ccccc3)cc3ccccn23)cc1 (configuration not stated) | -8% | 0% | 13% | -1% | u | 28µM*
O=C(N/N=C/c1ccc[nH]1)c1cc(-c2cccs2)nc2ccccc12 | -11% | u | 9% | u | 16µM* | x
O=C(Oc1ccc(-c2ccccc2)cc1)N1CCCCC1 | -32% | 2% | -10%[0.074 µM] | -6% | 0% | -28%
CC(Sc1nc2cc([N+](=O)[O-])ccc2n1-c1ccc(F)cc1)C(=O)NCc1ccc2c(c1)OCO2 (configuration not stated) | 7% | 5% | -13%[10 µM] | -4% | 1.4µM* | u
CNc1nc(SCc2ccc(C)cc2)nc2c1CCCC2 | u | -12% | -64% | 3% | 6.3µM* | u
O=C(COc1ccccc1)N/N=C/c1ccc2c(c1)OCO2 | 9% | u | -26% | -21% | -1% | x
CCOC(=O)c1c(NC(=S)NCC2CCCO2)sc(C)c1C (configuration not stated) | 4% | -3% | -23% | -7% | 18µM* | x
O=C(/C=C/C=C/c1ccccc1)c1ccco1 | 14%[9.22 µM] | -12% | 2%[10 µM] | -16% | 28µM* | x
CCOC(=O)C1CCN(C(=O)c2ccc(Br)o2)CC1 | -27% | -1% | 4% | 2% | 3.2µM* | -13%
COc1cc(/C=C2\SC(=O)N(Cc3ccc(Cl)cc3)C2=O)cc([N+](=O)[O-])c1O | 31%[9.22 µM] | u | -40%[1.9 µM] | u | 2.5µM* | x
SMILES | HTT aggregate | CBFb-RUNX1 inh | HTT cytoprotect | JMJD2E inh | ALDH1A1 inh | HPGD inh
CN(C)CCCn1c2c3ccccc3ccc2c2oc(=O)c3ccccc3c21 | x | x | -39%[10 µM] | x | 1%[13.5 µM] | -15%
COc1cccc(-c2cncnc2NCCc2c[nH]c3ccc(OC)cc23)c1 | x | x | 3.2µM* | x | u | x
CN(C)c1ncnc2ccc(-c3ccoc3)cc12 | x | x | -9% | x | 28µM* | x
CCCCN(CCCNC(=O)c1c(C)cc(=O)oc1C)c1ccccc1 | -27% | -3% | 11%[10 µM] | -8% | 22µM* | -12%
CCCCC1=CC2=C(c3ccco3)C(=O)C(C)(OC(=O)c3cccs3)C(=O)C2=CO1 (configuration not stated) | x | -24% | -16% | -13% | -4% | -21%
CCSC1=N/C(=C\c2ccc(-c3ccccc3[N+](=O)[O-])o2)C(=O)S1 | 16% | u | -14% | u | 0.32µM* | -19%
COc1ccc(NS(=O)(=O)c2ccc(SC)cc2)c(OC)c1 | -18% | 2% | 9% | 2% | 8.9µM* | -11%
Cc1ccccc1OCc1nnc(SCC(=O)Nc2ccc3c(c2)oc2ccccc23)n1C | -8% | 0% | -2%[10 µM] | u | 14µM* | u
CC(=O)NNC(=O)c1sc(=S)n2c1[nH]c(=O)c1sccc12 | 5% | 2% | 33%[10 µM] | 41% | 3.5µM* | x
COc1cccc(NC(=O)CN(C)C(C)C(=O)Nc2cc([N+](=O)[O-])ccc2Cl)c1 (configuration not stated) | 0% | 0% | -27% | 2% | 2% | x
CC(=C/c1ccco1)/C=N/NC(=O)Cc1cccn1C | u | u | -5%[1.9 µM] | u | 25µM* | -26%
Cc1noc(NS(=O)(=O)c2ccc(NC(=O)CSc3nc4ccccc4s3)cc2)c1C | -16% | -5% | -2%[0.074 µM] | u | 10µM* | 28µM*
CC(SCC(=O)O)c1nc2ccccc2[nH]1 (configuration not stated) | -3%[9.22 µM] | 15% | -5%[10 µM] | -3% | x | x
O=C(N/N=C/c1ccc([N+](=O)[O-])o1)c1ccc(O)cc1 | 6% | 2% | x | u | 25µM* | -30%
O=C(/C=C/c1cccc(Cl)c1)Nc1ncccn1 | -18% | -1% | 27%[10 µM] | 6% | -6% | -16%
O=C(CN1CCOCC1)N1CCCc2ccccc21 | x | 0% | x | -1% | 7.9µM* | x
CCOC(=O)N1CCN(C(=O)CSc2ccc3nnc(CCNC(=O)c4ccccc4)n3n2)CC1 | -3% | 0% | -6% | u | -15% | x
CC(C)(C)C1CCC(=NNC(=O)CN(c2ccccc2)S(C)(=O)=O)CC1 (configuration not stated) | -8% | -4% | x | -4% | 4% | -33%
O=C(C(=O)N1CCc2ccccc2C1)c1cn(CC(=O)N2CCOCC2)c2ccccc12 | 21% | -3% | -20%[10 µM] | 7% | -5% | -13%
